Screening data deposited in PubChem BioAssay by National Center for Advancing Translational Sciences (NCATS).
Sampled rows, rich in hits. Any-hit rate of the full collection: about 8%.
Gal4-VP16 FLuc = counter-screen for ROR gamma inhibitors: Gal4-VP16 reporter. Drosophila S2 Gal4-VP16 UAS-luciferase, luminescence, 20 h. Potency, µM (highest dose often 53.6 µM), most hits filed as inhibitors. AID 2546. 310,000 tested, 3.5% active;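 note: Gal4-VP16 expression switched on by copper sulfate through the metallothionein promoter; nearly all actives have a fitted effect of over 50% in size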
ELG1 repair inh = inhibitors of ELG1-dependent DNA repair in HEK293T cells | 330,000 tested, 2.3% active | Potency, µM (highest dose often 46.1 µM), usual class: inhibitors | AID 504467 | HEK293T ELG1-luciferase reporter, luminescence, 16 h; DNA damage induced by 5-fluorouridine; note: nearly all actives have a fitted effect of over 55% in size
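HEK293T cells expressing luciferase-tagged ELG1 (2,000/well) received 5-Fluorouridine plus compound or DMSO for 16 hr at 37 °C. Luciferase was read by ONE-Glo luminescence after 30 min at room temperature.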
RORg inh = blocks mouse ROR gamma transcriptional activity | Drosophila S2 Gal4-RORgamma UAS-luciferase reporter, 20 h | Potency, µM (titrated, usually from 53.6 µM), usual class: inhibitors | 310,000 tested, 5.4% active; note: nearly all actives have a fitted effect of over 60% in size
Target sequence (P51450 whole entry, looked up, the tested form may be a part): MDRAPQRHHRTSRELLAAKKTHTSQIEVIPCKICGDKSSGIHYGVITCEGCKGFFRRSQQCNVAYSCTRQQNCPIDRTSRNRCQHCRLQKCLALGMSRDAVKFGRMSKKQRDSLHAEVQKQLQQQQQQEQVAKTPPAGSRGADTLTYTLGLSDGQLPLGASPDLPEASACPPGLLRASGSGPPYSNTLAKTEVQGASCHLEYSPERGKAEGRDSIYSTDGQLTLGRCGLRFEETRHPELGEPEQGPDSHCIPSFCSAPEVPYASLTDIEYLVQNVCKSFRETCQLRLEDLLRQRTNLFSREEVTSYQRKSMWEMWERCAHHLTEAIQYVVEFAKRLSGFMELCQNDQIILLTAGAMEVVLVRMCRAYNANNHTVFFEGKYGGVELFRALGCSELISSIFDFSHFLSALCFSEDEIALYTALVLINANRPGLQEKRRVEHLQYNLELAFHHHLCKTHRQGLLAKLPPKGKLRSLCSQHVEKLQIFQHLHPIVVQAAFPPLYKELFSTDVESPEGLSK
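A Gal4/UAS one-hybrid system in insect cells: metallothionein-promoter Gal4–ROR gamma fusion plus Photinus luciferase reporter. Copper sulfate 700 uM final, 20 hr ambient incubation, luminescent detection after 10 min with reagent.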
Coupling enz = counter-screen for Giardia aldolase inhibitors: coupling enzyme system; coupling enzyme system counterscreen, AmpLite Red fluorescence; activity change, negative = inhibition, % at 58.2 µM, hits read low; 290,000 tested, 0.67% active; AID 2472; in the data active = activity change below about -30%
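Final compound at 57.5 uM, incubated 10 min at RT with coupling enzyme reagent (glyceraldehyde-3-phosphate), then 20 min with substrate and AmpLite Red detection. Fluorescence read at 525/598 nm; tests interference with the coupling assay, not aldolase inhibition.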
TSHR antag = antagonists of human thyroid stimulating hormone receptor | TSHR-expressing cells, TSH-stimulated cAMP HTRF, 2 h; hits give low values | activity change, negative = inhibition, % at 11.5 µM | 330,000 tested, 0.2% active | P16473;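 active = activity change below a set negative limit, meaning inhibition stronger than a set level, cut at about -70% in these data; inconclusive = activity change between two set negative limits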
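TSHR-expressing cells, 200/well, pre-treated with compound, then stimulated with EC80 TSH (4nM final) for 2 hours at 37 deg C. cAMP measured by competitive HTRF: anti-cAMP cryptate antibody in lysis buffer plus cAMP-d2, read after 30 minutes at room temperature.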
Each line names hits and unclear results; the compound was inactive in the other large screens. Unless noted, calls come from the whole dose curve; as a rule, active = well fitted curve in the direction sought with a large enough effect; inconclusive = small, poorly fitted or top-dose-only effect, or another doubt; inactive = no such curve, though single readings can be large; an effect the other way counts as inactive or inconclusive.

Cc1ccc(O)c(/C=N/NC(=O)C2=NNC(c3ccccc3)(c3ccccc3)C2)c1	Gal4-VP16 FLuc 2.8µM, ELG1 repair inh inconclusive, RORg inh 1.4µM
O=C(NCCC(=O)N1CCN(c2ccc(F)cc2)CC1)c1ccco1	none (no result: Gal4-VP16 FLuc, RORg inh, Coupling enz)
COc1ccc(CN(C)C(=O)Cn2ccc(N)nc2=O)cc1OC	none (no result: Gal4-VP16 FLuc, RORg inh, Coupling enz)
C=CCOc1c(Br)cc(/C=N/NC(=O)Cc2ccc(C(F)(F)F)cc2[N+](=O)[O-])cc1OC	Gal4-VP16 FLuc 18µM, ELG1 repair inh inconclusive, RORg inh inconclusive
O=C(Nc1ccccc1Cl)c1ccc(-c2ccccn2)s1	ELG1 repair inh inconclusive
Cc1ccnc(SCC(=O)Nc2sc3c(c2C#N)CCCC3)n1	Gal4-VP16 FLuc 7.1µM, RORg inh inconclusive
O=C(c1cc(-c2ccncc2)nc2ccccc12)N1CCN(Cc2ccccc2)CC1	ELG1 repair inh 20.6µM (no result: Gal4-VP16 FLuc, RORg inh, Coupling enz)
C=CCn1c(=O)[nH]c2cc(C(=O)N3CCN(c4ccc(C(C)=O)cc4)CC3)ccc2c1=O	Gal4-VP16 FLuc inconclusive, ELG1 repair inh 18µM
Cn1nnnc1Sc1ncnc2scc(-c3ccc(C(F)(F)F)cc3)c12	ELG1 repair inh 6.5µM (no result: Gal4-VP16 FLuc, RORg inh, Coupling enz)
CCN(CC)S(=O)(=O)c1cc(NC(=O)c2cc([N+](=O)[O-])ccc2N2CCOCC2)ccc1C	ELG1 repair inh inconclusive (no result: Coupling enz)
CCOC(=O)NCCOc1ccc(Oc2ccccc2)cc1	Gal4-VP16 FLuc inconclusive, RORg inh inconclusive (no result: ELG1 repair inh, TSHR antag)
O=C(Nc1nc2ccccc2[nH]1)c1ccccc1F	Gal4-VP16 FLuc 1.78µM, ELG1 repair inh inconclusive, RORg inh 0.708µM
COCCN(Cc1cc2cc(C)ccc2n2nnnc12)C(=S)Nc1cccc(C)c1	ELG1 repair inh inconclusive, RORg inh inconclusive
COC(=O)CC1C(C)(C)C(OC(C)=O)[C@@]2(O)C=C3C4CC(=O)OC(c5ccoc5)[C@]4(C)CCC3[C@@]1(C)C2=O (stereo not given in full)	none (no result: ELG1 repair inh, TSHR antag)
CC(C)c1cc(C(=O)N2CCCC(CCC(=O)N3CCN(c4ccccn4)CC3)C2)no1 (stereo not given)	ELG1 repair inh 11.6µM
CCc1nnc(N/N=C/c2c(C)[nH]c3ccccc23)n1N	RORg inh inconclusive
COc1cc(OC)cc(C2=Nn3c(nnc3-c3cccc(OC)c3)SC2)c1	none (no result: ELG1 repair inh, TSHR antag)
Cc1[nH]n(-c2cccc([N+](=O)[O-])c2)c(=O)c1-c1ccccc1	RORg inh inconclusive
O=C(CCl)Nc1cccc(S(=O)(=O)N2CCCCCC2)c1	Gal4-VP16 FLuc inconclusive, ELG1 repair inh inconclusive, RORg inh 35µM
O=C(CC1C(=O)NCCN1Cc1cccc(F)c1F)NCCCC1CCCC1 (stereo not given)	TSHR antag -82 (no result: Coupling enz)
COc1ccc(OCC(=O)Nc2ccc3c(c2)nc(CCN2CCN(C)CC2)n3C)cc1	none (no result: Coupling enz)
COc1ccc(CNC(=O)C2CCN(C(=O)Cc3ccccc3)CC2)cc1	none
O=[N+]([O-])c1ccc(S(=O)(=O)Nc2nnc(C(F)(F)F)s2)cc1	none
CC(=O)N1CCN(c2ccc(NC(=O)c3cccc(C)c3)cc2)CC1	ELG1 repair inh inconclusive
COc1cc(/C=C/c2ccc3cccc([N+](=O)[O-])c3n2)ccc1OCC#N	ELG1 repair inh 23µM, TSHR antag inconclusive
CC(C)(C)c1ccc(-c2n[nH]c(=S)n2C2CCCC2)cc1	Gal4-VP16 FLuc 4.47µM, ELG1 repair inh inconclusive, RORg inh 2.51µM
CSc1nc(C)c2cc(C)oc2n1	none
O=C1C(=C2SCCCS2)CC/C1=C\c1ccc(F)cc1	Gal4-VP16 FLuc 3.5µM, ELG1 repair inh inconclusive, RORg inh 4.5µM
Cn1c(CC(=O)Nc2ccccc2F)nnc1SCC(=O)Nc1ccccc1Br	ELG1 repair inh inconclusive
Cc1ccccc1OCC(=O)OC(C(=O)c1ccccc1)c1ccccc1 (stereo not given)	none
NNC(=S)NCc1cccnc1	Gal4-VP16 FLuc inconclusive, RORg inh 8.9µM
O=[N+]([O-])c1ccccc1NC(=S)N/N=C/c1ccc(O)c(O)c1	Gal4-VP16 FLuc inconclusive, ELG1 repair inh inconclusive, RORg inh 10µM
CCCCC(=O)N(Cc1ccc2c(c1)OCO2)Cc1nc2ccccc2c(=O)[nH]1	RORg inh 11µM
O=C(NNc1nc2ccccc2s1)c1ccc(F)cc1	Gal4-VP16 FLuc 1.26µM, ELG1 repair inh inconclusive, RORg inh 0.562µM
CC(C)Nc1ccc(Nc2ccnc3cc4ccccc4cc23)cc1	Gal4-VP16 FLuc inconclusive, RORg inh inconclusive
CCOc1ccc(CNC(=O)CCCn2nc(CC)n3c(cc4occc43)c2=O)cc1	ELG1 repair inh inconclusive, TSHR antag -110
Cc1cc(C(=O)N/N=C/c2cccs2)n[nH]1	ELG1 repair inh inconclusive
Cc1ccc(NCC(=O)N=Nc2c(O)[nH]c3ccc([N+](=O)[O-])cc23)cc1	ELG1 repair inh inconclusive, Coupling enz -31.1
COc1ccc(C(=O)N/N=C/c2ccccn2)cc1OC	Gal4-VP16 FLuc inconclusive, RORg inh inconclusive
O=C(CCS(=O)(=O)c1ccc(F)cc1)Nc1nnc(-c2ccc(F)cc2)o1	none (no result: Gal4-VP16 FLuc, RORg inh, Coupling enz)
CCN(CC)S(=O)(=O)c1ccc(NC(=O)C2CCCN(C(=O)c3ccc(Cl)cc3)C2)cc1 (stereo not given)	ELG1 repair inh 18µM
COc1ccccc1OCCNC(=O)CN1C(=O)NC2(CCCC2)C1=O	none (no result: Gal4-VP16 FLuc, RORg inh, Coupling enz)
Cn1c(CSCc2ccc(F)cc2)nnc1SCC(=O)Nc1nccs1	ELG1 repair inh 16.4µM
O=C(N/N=C/c1cccn1-c1ccccc1)c1ccncc1	Gal4-VP16 FLuc 20µM, RORg inh 3.5µM
COc1ccc(C(=O)NC2CCc3ccccc32)cc1OC1CCN(C(C)C)CC1 (stereo not given)	ELG1 repair inh inconclusive
Cc1ccc(-n2cc(C(C)(C)C)[nH]c2=S)cc1	Gal4-VP16 FLuc 6.3µM, ELG1 repair inh inconclusive, RORg inh 2.2µM
CSc1ccccc1NS(=O)(=O)c1cccc2nonc12	RORg inh 11.2µM (no result: Coupling enz)
N#Cc1ccc(C23CC4(C2)[C@H](CN(Cc2cccnc2)[C@@H]4c2ccccc2)C3c2ccc(C(F)(F)F)cc2)cc1 (stereo not given in full)	none (no result: ELG1 repair inh, TSHR antag)
CCOC(=O)N1CCN(C(=O)c2ccc3c(=O)n(CCc4ccccc4)c(=S)[nH]c3c2)CC1	RORg inh 7.1µM
COC(=O)c1nc2ccc(N3CCOCC3)cc2c(C)c1C(=O)OC	Gal4-VP16 FLuc inconclusive, ELG1 repair inh inconclusive, RORg inh inconclusive, Coupling enz -50.5
COc1ccc(CN2CCNC(=O)C2CC(=O)N2CCCCO2)c(OC)c1 (stereo not given)	none
